Laboratory results taken from PubChem BioAssay (Tox21).
Records with an inconclusive call do not appear. Where a call stands in place of a potency, no number is given. Calls of active or inactive are those of the source. Calls follow the shape of the dose curve; as a rule, active = well fitted inhibition curve with a large enough effect in the signal ratio in the repeat runs, with a control signal flat; inconclusive = weak or mixed curves, or effect the other way; inactive = flat fitted curve, though single readings scatter; the % refers to the signal ratio.

The compounds below were run against D(2) dopamine receptor (Homo sapiens) (UniProt P14416) (assay: Dopamine D2 receptor (DRD2) small molecule antagonists, cell-based qHTS assay (AID 1963595)). Conditions: HEK293-DRD2 cAMP HTRF antagonist mode; series mostly up to 92.4 µM; activity change, negative = inhibition: at the top concentration.
Chain of D(2) dopamine receptor (Homo sapiens) (P14416 whole entry, looked up): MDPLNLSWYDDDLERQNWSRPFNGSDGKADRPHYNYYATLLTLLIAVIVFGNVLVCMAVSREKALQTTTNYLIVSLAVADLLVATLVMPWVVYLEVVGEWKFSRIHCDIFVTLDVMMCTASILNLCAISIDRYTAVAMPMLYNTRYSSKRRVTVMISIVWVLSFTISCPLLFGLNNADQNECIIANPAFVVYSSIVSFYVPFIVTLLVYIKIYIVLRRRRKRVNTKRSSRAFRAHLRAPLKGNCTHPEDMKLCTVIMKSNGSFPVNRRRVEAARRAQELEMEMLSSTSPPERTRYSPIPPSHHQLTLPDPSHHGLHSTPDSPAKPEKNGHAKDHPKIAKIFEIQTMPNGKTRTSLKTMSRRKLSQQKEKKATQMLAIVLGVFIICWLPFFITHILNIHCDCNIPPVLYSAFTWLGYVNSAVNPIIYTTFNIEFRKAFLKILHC
Procedure, shortened: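 Readout: HTRF cAMP, cAMP-d2 competing with cellular cAMP for anti-cAMP cryptate, read after 1 h. Cells: DRD2-HEK293. Conditions: 0.1 mM Ro20-1724, 12 nM quinpirole, 200 nM NKH477, 30 min RT.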

**Q.** Which Potency does the source give for S=C(NC1CCCCC1)NC1CCCCC1 here?
**A.** The Potency was “inactive”.

**Q.** O=c1cc(-c2ccccc2)oc2ccccc12 was tested. Which Potency did it give?
**A.** Its Potency is “inactive”.

**Q.** How did the Potency turn out when CC(C)(N=C=O)c1cccc(C(C)(C)N=C=O)c1 was run?
**A.** Its Potency is “inactive”.

**Q.** For Nc1cccc(N)n1, which Potency is on record?
**A.** The Potency was “inactive”.

**Q.** O=S(=O)(Oc1ccc(Cl)cc1Cl)c1ccccc1 was tested. Which Potency did it give?
**A.** Its Potency is “inactive”.

**Q.** With C[N+](C)(C)CC(O)CCl (stereo not given) as the compound, how does the “activity change, negative = inhibition” value read?
**A.** Its value is -1.65% (inactive).

**Q.** For Cn1sccc1=O, which “activity change, negative = inhibition” value is on record?
**A.** Its value is -1.44% (inactive).

**Q.** With NCCNCCNCCNCCN as the compound, how does the “activity change, negative = inhibition” value read?
**A.** The value was -1.25% (inactive).

**Q.** Which Potency does the source give for COc1ccc(N)c(C)c1 here?
**A.** Its Potency is “inactive”.

**Q.** With O=C(O)c1ccc(C(=O)O)c(C(=O)O)c1 as the compound, how does the Potency read?
**A.** Its Potency is “inactive”.

**Q.** CCC(C)NC(N)=O (stereo not given) was tested. Which “activity change, negative = inhibition” value did it give?
**A.** The value was -0.124% (inactive).

**Q.** How did the Potency turn out when CC(=O)OC1CC(C)OC(C)O1 (stereo not given) was run?
**A.** Its Potency is “inactive”.

**Q.** With CC(C)CC(C)O (stereo not given) as the compound, how does the Potency read?
**A.** The Potency was “inactive”.

**Q.** How did the “activity change, negative = inhibition” value turn out when COCc1ccc(COC)cc1 was run?
**A.** The value was 1.04% (inactive).

**Q.** With CCCCNc1ccccc1 as the compound, how does the “activity change, negative = inhibition” value read?
**A.** Its value is -13.6% (inactive).

**Q.** How did the Potency turn out when CCCCC(CC)COC(C)=O (stereo not given) was run?
**A.** Its Potency is “inactive”.

**Q.** With O=C1CCCCC1 as the compound, how does the Potency read?
**A.** The Potency was “inactive”.

**Q.** Which Potency does the source give for CCC(C)c1ccccc1O (stereo not given) here?
**A.** The Potency was “inactive”.

**Q.** How did the Potency turn out when Cc1cccc(C)c1[N+](=O)[O-] was run?
**A.** Its Potency is “inactive”.

**Q.** With N#Cc1ccc(C2CCCc3cncn32)cc1 (stereo not given) as the compound, how does the “activity change, negative = inhibition” value read?
**A.** Its value is -1.22% [at 42.5 µM] (inactive).

**Q.** With CC(=O)OC/C=C(\C)CC/C=C(\C)CCC=C(C)C as the compound, how does the Potency read?
**A.** The Potency was “inactive”.

**Q.** With O=C1CCC(=O)O1 as the compound, how does the “activity change, negative = inhibition” value read?
**A.** Its value is 2.37% (inactive).

**Q.** CS(=O)(=O)c1ccc(Cl)cc1 was tested. Which Potency did it give?
**A.** The Potency was “inactive”.

**Q.** For Cc1cccnc1, which Potency is on record?
**A.** Its Potency is “inactive”.

**Q.** How did the “activity change, negative = inhibition” value turn out when CS(=O)(=O)O was run?
**A.** Its value is 8.28% (inactive).

**Q.** NC(=Nc1ccccc1)Nc1ccccc1 was tested. Which “activity change, negative = inhibition” value did it give?
**A.** Its value is 11.5% [at 42.5 µM] (inactive).

**Q.** With O=C(O)c1ccccc1C(c1ccc(O)cc1)c1ccc(O)cc1 as the compound, how does the Potency read?
**A.** The Potency was “inactive”.

**Q.** How did the Potency turn out when CN1Cc2c(N)cccc2C(c2ccccc2)C1 (stereo not given) was run?
**A.** Its Potency is “inactive”.

**Q.** For C[n+]1ccn(CCO)c1, which Potency is on record?
**A.** Its Potency is “inactive”.

**Q.** With CCOC(=O)c1c(C)n(C)c2ccc(O)cc12 as the compound, how does the “activity change, negative = inhibition” value read?
**A.** The value was 2.35% [at 42.5 µM] (inactive).

**Q.** How did the activity change, negative = inhibition turn out when CC1=CC[C@@H]2C[C@H]1C2(C)C was run?
**A.** The activity change, negative = inhibition was -2.93% [at 18.9 µM] (inactive).

**Q.** With c1ccc2c(c1)-c1cccc3c1c-2cc1ccccc13 as the compound, how does the “activity change, negative = inhibition” value read?
**A.** The value was -4.27% (inactive).

**Q.** How did the Potency turn out when C=CC(=O)NCOCCCC was run?
**A.** The Potency was “inactive”.

**Q.** With O=[N+]([O-])c1ccc2nc[nH]c2c1 as the compound, how does the Potency read?
**A.** Its Potency is “inactive”.

**Q.** With CCCCCCCO as the compound, how does the “activity change, negative = inhibition” value read?
**A.** Its value is 3.25% (inactive).
